We go through 31 molecules from PubChem BioAssay (NCI).

SMILES strings stand for the structures. This is part of a sample that, as a whole, favours compounds with a hit. Of some 83,000 tested, about 20% had one in any assay.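 Activity criterion: percent growth below 10, measured after cells in 96-well plates were exposed to a single compound concentration for 48 hours.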 Values without a mark were called inactive. Active and inactive are the calls of the source.

Common to all, as to test: NCI-60 one-dose screen, 48 h (100 = growth as untreated, 0 = no growth, -100 = all killed)
Settings in all cases: 10 µM unless noted

Experiment [1] deals with SR leukemia.
Experiment [2] deals with RPMI-8226 leukemia.
Experiment [3] has as its system OVCAR-8 ovarian.
Experiment [4] has as its system OVCAR-5 ovarian.
The test system of experiment [5] is OVCAR-4 ovarian.
Experiment [6] relates to SK-OV-3 ovarian.
Experiment [7] deals with IGROV1 ovarian.
Experiment [8] relates to OVCAR-3 ovarian.
Experiment [9] has as its system HS 578T breast.
Experiment [10] deals with NCI/ADR-RES ovarian.

Take `Cc1ccc(C2CCCCC2)cc1Br`: the growth in experiment [1] is 91.4%; in [2], 100%; in [3], 98.4%; in experiment [4], 94.3%; in experiment [5], 119%; in experiment [6], 96.5%. Further, the growth in [7] is 101%; in experiment [8] it was 104%; in [9] it was 96.4%; in [10], 97.7%.
Take `Clc1ccc(C(SCc2ccccc2)SCc2ccccc2)cc1`: the growth in experiment [1] is 81%; in experiment [2], 83%; in experiment [3] it was 95.5%; in experiment [4], 93.3%; in experiment [5], 89%; in experiment [6] it was 94.9%. Moreover, the growth in [7] was 93.2%; in experiment [8] it was 90.1%; in [9], 93.4%; in [10] it was 98.9%.
Turning to `N#CC1(O)CCCCC1`, the growth is 91.6% in [1]; 105% in experiment [2]; 94.3% in [3]; 98.2% in [4]; 126% in [5]; 93.6% in experiment [6]. The growth is 101% in experiment [7], 104% in experiment [8] and 94% in [10].
Turning to `Cc1ccc(/C=N/NC(N)=S)s1`, the growth in experiment [1] is 97.3%; in experiment [2], 100%; in experiment [3] it was 107%; in experiment [4] it was 104%; in experiment [5], 110%; in experiment [6] it was 111%. Moreover, the growth in experiment [7] was 113%; in experiment [8], 105%; in experiment [9] it was 106%; in [10], 109%.
Regarding `COc1ccc(Nc2cc(Cl)ccc2C(=O)O)cn1`, the growth in [1] is 109%; in experiment [2] it was 90.6%; in experiment [3] it was 103%; in experiment [4], 107%; in experiment [5], 103%; in experiment [6], 97.3%. Besides, the growth in [7] is 115%; in experiment [8], 94.5%; in experiment [9], 95.8%; in experiment [10], 109%.
Consider `Nc1cccc2cccc(O)c12`, for which the growth in [1] is 58.5%; in [2], 85.5%; in experiment [3] it was 86.7%; in experiment [4], 103%; in experiment [5], 83.1%; in experiment [6], 100%. The growth in experiment [7] is 76%; in [8] it was 87.1%; in [9] it was 82.1%; in experiment [10], 95.5%.
Turning to `COc1c(CNC(=O)CCl)cc2[nH]c(C)cc2c1CNC(=O)CCl`, the growth in [1] was 34.9%; in experiment [2] it was 58.5%; in [3] it was 53%; in experiment [4], 96.7%; in experiment [5], 45.3%; in [6], 70.3%. For the same molecule, the growth in [7] is 33.8%; in experiment [8], 30.9%; in experiment [10], 118%.
Consider `CC(=O)Nc1ncc(S(=O)(=O)c2ccc([N+](=O)[O-])cc2)s1`, for which the growth in [1] is 96.4%; in experiment [2], 100%; in experiment [3], 103%; in experiment [4], 109%; in experiment [5], 102%; in [6] it was 94%. Further, the growth in [7] was 112%; in experiment [8], 120%; in experiment [10] it was 118%.
With `COc1ccc(/C=C\C(=O)/C=C/c2ccc(OC)cc2)cc1`, the growth in experiment [1] was 17.7%; in experiment [2], -20% (active); in experiment [3], 101%; in experiment [4], 107%; in experiment [5] it was 88.6%; in [6], 104%. Also, the figures for the growth in experiment [7], in experiment [8] and in experiment [10] were 92.3%, 85.1% and 99.2%, respectively.
Regarding `Cc1ccnc(Nc2nc3ccccc3[nH]2)n1`, the growth in [1] is 97.1%; in [2], 94.1%; in experiment [3], 106%; in experiment [4], 95.3%; in [5] it was 109%; in experiment [6] it was 101%. In addition, the growth was 97.6% in experiment [7], 132% in experiment [8] and 112% in experiment [10].
As for `COc1ccc(C2CCCCC2=O)cc1` (stereo not drawn), the growth is 103% in [1]; 107% in experiment [2]; 103% in experiment [3]; 96.9% in [4]; 103% in experiment [5]; 103% in experiment [6]. Further, the results for the growth in experiment [7], in experiment [8] and in experiment [10] were 118%, 121% and 108%, respectively.
For `BrCc1cccc(C[P+](c2ccccc2)(c2ccccc2)c2ccccc2)c1`, the growth is 50.3% in experiment [1]; 22.6% in [2]; 29.2% in [3]; 81.2% in experiment [4]; 36.8% in [5]; 90.2% in experiment [6]. For the same molecule, the values for the growth in experiment [7], in experiment [8] and in [10] were 38.8%, 14.2% and 111%, respectively.
Consider `CCCCCC#CC(=O)O`, for which the growth in [1] was 97.7%; in experiment [2], 99.7%; in experiment [3], 98.3%; in [4], 105%; in [5], 103%; in experiment [6], 102%. Also, the figures for the growth in experiment [7], in [8] and in [10] were 100%, 123% and 119%, respectively.
As for `O=C(O)c1ccccc1Cc1ccc2c(c1)CCCC2`, the growth in experiment [1] is 106%; in experiment [2] it was 108%; in experiment [3], 105%; in experiment [4], 104%; in experiment [5], 111%; in experiment [6] it was 111%. Moreover, the growth in experiment [7] is 99.5%; in experiment [8] it was 111%; in experiment [10] it was 115%.
With `O=c1cc(C(F)(F)F)[nH]c(=S)[nH]1`, the growth is 91.7% in experiment [1]; 111% in [2]; 105% in experiment [3]; 102% in [4]; 107% in [5]; 99.9% in [6]. Besides, the growth in experiment [7] was 105%; in experiment [8], 120%; in experiment [10], 109%.
Regarding `OC(CBr)CCBr` (stereo not drawn), the growth in [1] is 78.3%; in experiment [2] it was 98.8%; in experiment [3] it was 99.8%; in experiment [4] it was 106%; in [5] it was 93.5%; in experiment [6], 101%. Besides, the growth was 89.5% in experiment [7], 103% in [9] and 106% in [10].
In the case of `Oc1cccc(CNC2CCCCC2)c1`, the growth in experiment [1] was 102%; in [2], 104%; in experiment [3], 110%; in [4] it was 108%; in [5], 126%; in experiment [6] it was 109%. In addition, the growth in experiment [7] was 108%; in experiment [8], 119%; in experiment [10], 110%.
For `O=[N+]([O-])c1c(Cl)ncnc1Cl`, the growth is 96% in experiment [1]; 96.2% in experiment [2]; 104% in experiment [3]; 85.7% in experiment [4]; 103% in experiment [5]; 104% in experiment [6]. The results for the growth in [7], in experiment [8] and in experiment [10] were 117%, 105% and 118%, respectively.
Turning to `CNc1ccccc1C(N)=O`, the growth in experiment [1] was 109%; in experiment [2], 110%; in experiment [3], 103%; in experiment [4], 117%; in [5], 109%; in experiment [6], 107%. Moreover, the growth is 100% in experiment [7], 114% in [8] and 97.9% in experiment [10].
`CCOC(=O)CSCCC#N`: the growth was 94.2% in experiment [1]; 106% in [2]; 96.8% in [3]; 85% in [4]; 105% in experiment [5]; 92.5% in experiment [6]. Moreover, the growth was 107% in experiment [7], 107% in [9] and 100% in experiment [10].
Consider `CC(CC(CCC(=O)O)(c1ccccc1)c1ccccc1)N(C)C` (stereo not drawn), for which the growth in experiment [1] was 98.6%; in experiment [2], 109%; in experiment [3], 94.4%; in experiment [4] it was 98.4%; in experiment [5] it was 96.1%; in experiment [6] it was 97.6%. The growth in experiment [7] was 107%; in experiment [9], 106%.
Regarding `CCOC(=O)C(CCC#N)(CCC#N)C(=O)OCC`, the growth in experiment [1] was 103%; in [2] it was 96.6%; in [3], 104%; in experiment [4] it was 97.8%; in [5], 96%; in experiment [6] it was 108%. The growth in experiment [7] is 126%; in [9], 95.2%.
Regarding `Cc1cc(C(=O)c2ccccc2)cc(C)c1O`, the growth was 55.6% in [1]; 81.2% in [2]; 101% in experiment [3]; 99.5% in [4]; 86.8% in experiment [5]; 101% in experiment [6]. In addition, the growth was 103% in experiment [7], 109% in [8] and 104% in experiment [10].
As to `Cn1c(=O)[nH]c2ccccc2c1=O`, the growth in experiment [1] is 100%; in [2], 112%; in [3], 103%; in experiment [4], 123%; in [5] it was 110%; in experiment [6] it was 108%. Also, the growth in experiment [7] is 111%; in experiment [8], 112%; in experiment [10] it was 102%.
As to `O=C(CCl)Oc1ccc([N+](=O)[O-])cc1`, the growth in experiment [1] was 102%; in [2], 103%; in [3], 102%; in experiment [4], 107%; in [5] it was 106%; in experiment [6], 133%. Also, the growth in experiment [8] is 121%; in [9], 128%.
Turning to `O=C1NCC2CCCC1C2` (stereo not drawn), the growth in [1] is 110%; in experiment [2] it was 118%; in [3], 99.3%; in experiment [4], 107%; in [5] it was 103%; in [6], 110%. Also, the growth is 107% in [7], 114% in experiment [8] and 106% in [10].
`CC(=O)c1cccc(NS(=O)(=O)c2ccc(C)cc2)c1`: the growth in experiment [1] is 36.6%; in experiment [2], 86.6%; in experiment [3], 90.1%; in experiment [4], 92.8%; in experiment [5] it was 79%; in [6] it was 101%. In addition, the values for the growth in [7], in experiment [9] and in [10] were 62.8%, 86.9% and 50.5%, respectively.
Take `CC1(C)OC(=O)CC1=O`: the growth in experiment [1] is 89%; in [2], 93.4%; in experiment [3] it was 97.4%; in experiment [4], 101%; in experiment [5], 106%; in experiment [6], 91.6%. In addition, the figures for the growth in experiment [7], in experiment [9] and in experiment [10] were 107%, 96.6% and 105%, respectively.
Regarding `O=C(O)Cc1cccc2ccccc12`, the growth was 94.5% in experiment [1]; 104% in experiment [2]; 110% in experiment [3]; 102% in experiment [4]; 122% in experiment [5]; 103% in experiment [6]. The results for the growth in experiment [7] and in experiment [10] were 112% and 100%, respectively.
As for `COC1OC(COC(C)=O)C(OC(C)=O)C(OC(C)=O)C1OC(C)=O` (stereo not drawn), the growth in experiment [1] was 95.5%; in [2], 96.4%; in experiment [3] it was 97.9%; in experiment [4], 93%; in experiment [5], 86.5%; in experiment [6] it was 101%. In addition, the growth in experiment [7] was 118%; in [9], 101%.
As to `CC(C)c1ccccc1NC(=O)N1CCC(C(C)C)CC1`, the growth in [1] is 92.4%; in experiment [2] it was 105%; in experiment [3], 105%; in [4], 117%; in experiment [5], 96.7%; in [6] it was 105%. For the same molecule, the values for the growth in experiment [7] and in experiment [9] were 106% and 102%, respectively.
